Reference: PubChem BioAssay (Tox21)
“And” between values parts separate entries of the source, which are not always exact repeats. Equal entries are not always repeated. Inconclusive results are not listed. The source made the active and inactive calls. Unless noted, calls come from the whole dose curve.

Columns and labels:
[1] = Nuclear factor erythroid 2-related factor 2/antioxidant responsive element (Nrf2/ARE) small molecule agonists: luciferase reporter gene qHTS assay in human keratinocytes (AID 1919969); note: nearly all actives have a fitted effect of over 35% in size; note: potency is the fitted concentration of half-maximal effect
[2] = target: Gonadotropin-releasing hormone receptor (Homo sapiens) (UniProt P30968); assay: Human gonadotropin-releasing hormone receptor (GnRHR) small molecule agonists, calcium flux assay in GnRHR-HEK293 cells (AID 1920063); note: nearly all actives have a fitted effect of over 35% in size; note: potency is the fitted concentration of half-maximal effect
Method in brief: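 Calcium flux, agonist mode, human GnRHR stably integrated in HEK293; dye 1 h at 37 C before compound; Ex/Em=480/540 kinetic read, 3 min; 15 concentrations, triplicate.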

[3] = target: KiSS-1 receptor (Homo sapiens) (UniProt Q969F8); assay: Human kisspeptin (KISS1R) small molecule agonists, calcium flux assay in KISS1R-HEK293 cells (AID 1920064; active = well fitted activation curve with a large enough effect in the repeat runs)
Method in brief: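 Triplicate 15-concentration series were applied to dye-loaded human KISS1R HEK293 cells, and agonist-evoked calcium fluorescence was captured for 3 min.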

[4] = G protein-coupled receptor (GPCR) small molecule agonists, calcium flux assay: HEK293 wild type cell line counter screen (AID 1920065)
Method in brief: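 Non-specific calcium responders were flagged by adding DMSO-dissolved compounds to dye-loaded cells and reading 480/540 nm fluorescence each second for 3 min; ATP served as positive control.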

[5] = p53 small molecule agonists, cell-based qHTS assay with human liver microsomes (AID 1963577);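 note: p53 response element beta-lactamase reporter cells with liver microsomes plus NADPH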
Method in brief: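 Steps: plate p53RE-bla cells, incubate 5 h at 37 C; add compound in DMSO; add microsomes (0.5 mg/mL final) and NADPH (0.5 mg/mL final); incubate 16 h at 37 C; add LiveBLAzer, 2 h RT; read fluorescence.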

[6] = p53 small molecule agonists, cell-based qHTS assay with rat liver microsomes (AID 1963578)
Method in brief: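 Metabolic activation is supplied by rat liver microsomes with NADPH (each 0.5 mg/mL final). p53RE-bla cells incubate with compound 16 h at 37 C; reporter activity is measured by LiveBLAzer fluorescence.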

[7] = p53 small molecule agonists, cell-based qHTS assay with human liver microsomes: qHTS cell viability counter screen (AID 1963579); note: nearly all actives have a fitted effect of over 45% in size; note: potency is the fitted concentration of half-maximal effect
Method in brief: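 After the 460/530 nm beta-lactamase read, CellTiter-Glo was added to the same wells and luminescence measured after 30 min at room temperature, giving viability of p53RE-bla cells treated 16 h with compounds plus microsomes and NADPH.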

[8] = p53 small molecule agonists, cell-based qHTS assay with rat liver microsomes: qHTS cell viability counter screen (AID 1963580); note: nearly all actives have a fitted effect of over 45% in size; note: potency is the fitted concentration of half-maximal effect
Method in brief: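 Cytotoxicity counter screen: intracellular ATP measured by CellTiter-Glo luminescence in the same wells as the beta-lactamase reporter read, on HCT-116 p53RE-bla cells exposed 16 h at 37 C to compounds with rat liver microsomes and NADPH, each 0.5 mg/mL final.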

[9] = p53 small molecule agonists, cell-based qHTS assay (AID 1963582; active = well fitted activation curve with a large enough effect in the signal ratio in the repeat runs, not every such curve was filed as active; the % refers to the signal ratio)
Method in brief: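 Beta-lactamase reporter cells (p53RE-bla) treated with compounds for 16 h at 37 C; FRET substrate, 2 h, room temperature; fluorescence intensity.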

[10] = target: 5-hydroxytryptamine receptor 2A (Homo sapiens) (UniProt P28223); assay: 5-hydroxytryptamine receptor 2A (HTR2A) small molecule antagonists, cell-based qHTS assay (AID 1963586); note: nearly all actives have a fitted effect of over 45% in size; note: potency is the fitted concentration of half-maximal effect
Method in brief: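 CHO cells stably expressing human HTR2A were plated for 18 h at 37 C, then loaded with calcium dye for 1 h. Compounds were preincubated 5 min at room temperature before DOI (4 nM solution) was added. Kinetic fluorescence was read for 3 min.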

[11] = target: 5-hydroxytryptamine receptor 2A (Homo sapiens) (UniProt P28223); assay: 5-hydroxytryptamine receptor 2A (HTR2A) small molecule agonists, cell-based qHTS assay (AID 1963587); note: nearly all actives have a fitted effect of over 30% in size; note: potency is the fitted concentration of half-maximal effect
Method in brief: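 CHO cells stably expressing human HTR2A, plated 18 h, loaded with calcium dye 1 h at 37 C. Agonist mode: compounds added and intracellular calcium fluorescence recorded kinetically for 2 min at 1 sec intervals.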

[12] = target: Muscarinic acetylcholine receptor M1 (Homo sapiens) (UniProt P11229); assay: Cholinergic receptor muscarinic 1 (CHRM1) small molecule agonists, cell-based qHTS assay (AID 1963589); note: nearly all actives have a fitted effect of over 35% in size; note: potency is the fitted concentration of half-maximal effect
Method in brief: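 qHTS, 15-point titration, 3 independent runs: compounds pin-transferred onto dye-loaded CHRM1-CHO cells (human M1), calcium fluorescence followed every second to detect agonism.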

[13] = target: D(2) dopamine receptor (Homo sapiens) (UniProt P14416); assay: Dopamine D2 receptor (DRD2) small molecule agonists, cell-based qHTS assay (AID 1963594); note: nearly all actives have a fitted effect of over 35% in size; note: potency is the fitted concentration of half-maximal effect
Method in brief: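 HEK293 cells stably expressing human DRD2, pre-treated with PDE inhibitor Ro20-1724 (0.1 mM final) and compound 10 min at room temperature, then stimulated with NKH477 (200nM […]) for 30 min. cAMP read by HTRF (665/620 nm).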

[14] = target: D(2) dopamine receptor (Homo sapiens) (UniProt P14416); assay: Dopamine D2 receptor (DRD2) small molecule antagonists, cell-based qHTS assay (AID 1963595; active = well fitted inhibition curve with a large enough effect in the signal ratio in the repeat runs, with a control signal flat; the % refers to the signal ratio)
Method in brief: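 HEK293 cells stably expressing DRD2, preincubated with 0.1 mM Ro20-1724 and compounds 10 min, were stimulated with 200 nM NKH477 plus 12 nM quinpirole for 30 min at room temperature; cAMP measured by HTRF (665/620 nm).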

[15] = p53 small molecule agonists, cell-based qHTS assay: qHTS cell viability counter screen (AID 1963581); note: nearly all actives have a fitted effect of over 45% in size; note: potency is the fitted concentration of half-maximal effect
Method in brief: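 Multiplexed with the reporter read, a CellTiter-Glo step (30 min, room temperature) gauges ATP-based viability of HCT-116 p53RE-bla cells after 16 h compound incubation at 37 C.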

[16] = target: Muscarinic acetylcholine receptor M1 (Homo sapiens) (UniProt P11229); assay: Cholinergic receptor muscarinic 1 (CHRM1) small molecule antagonists, cell-based qHTS assay (AID 1963588); note: nearly all actives have a fitted effect of over 40% in size; note: potency is the fitted concentration of half-maximal effect
Method in brief: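 Compounds were tested at 15 concentrations in three independent runs. Dye-loaded CHRM1-CHO cells were exposed 5 min at room temperature before stimulation by acetylcholine added at 50nM. Intracellular calcium was read kinetically on FDSS for 3 min.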

[17] = target: Beta-2 adrenergic receptor (Homo sapiens) (UniProt P07550); assay: Adrenergic beta2 receptor (ADRB2) small molecule antagonists, cell-based qHTS assay (AID 1963592); note: nearly all actives have a fitted effect of over 50% in size; note: potency is the fitted concentration of half-maximal effect
Method in brief: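 Assay format: CHO-ADRB2 cells, 18-20hr seeding at 37C/5% CO2, then compound plus 1nM isoproterenol agonist mix for 0.5hr RT. Homogeneous time-resolved fluorescence cAMP detection after 1hr, expressed as 665/615 nm ratio.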

[18] = cAMP Responsive Elements (CRE) small molecule antagonists, cell-based qHTS assay (AID 1963591; active = well fitted inhibition curve with a large enough effect in the signal ratio in the repeat runs, not every such curve was filed as active; the % refers to the signal ratio)
Method in brief: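 Fluorescence intensity from cleaved LiveBLAzer B/G substrate (2 h, room temperature) quantified CRE-bla activity in HEK 293T cells exposed 3 h to compound with 0.25 uM final NKH477.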

[19] = cAMP Responsive Elements (CRE) small molecule agonists, cell-based qHTS assay (AID 1963590)
Method in brief: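 Quantitative HTS for CRE agonists: HEK 293T CRE-bla cells, overnight plating, 3 h compound incubation at 37 C/5% CO2, then 2 h room-temperature LiveBLAzer B/G FRET substrate loading.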

[20] = target: Beta-2 adrenergic receptor (Homo sapiens) (UniProt P07550); assay: Adrenergic beta2 receptor (ADRB2) small molecule agonists, cell-based qHTS assay (AID 1963593);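 note: CHO cells stably overexpressing human ADRB2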
Method in brief: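 CHO cells stably over-expressing ADRB2 were plated overnight at 37C, then dosed with compounds plus a stimulation mix containing 100uM IBMX and 25uM Ro-20-1724 for 0.5hr at room temperature. cAMP was measured by HTRF competition, 1hr.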

Measured: Potency

Muscarinic acetylcholine receptor M1 (Homo sapiens), sequence (P11229 whole entry, looked up): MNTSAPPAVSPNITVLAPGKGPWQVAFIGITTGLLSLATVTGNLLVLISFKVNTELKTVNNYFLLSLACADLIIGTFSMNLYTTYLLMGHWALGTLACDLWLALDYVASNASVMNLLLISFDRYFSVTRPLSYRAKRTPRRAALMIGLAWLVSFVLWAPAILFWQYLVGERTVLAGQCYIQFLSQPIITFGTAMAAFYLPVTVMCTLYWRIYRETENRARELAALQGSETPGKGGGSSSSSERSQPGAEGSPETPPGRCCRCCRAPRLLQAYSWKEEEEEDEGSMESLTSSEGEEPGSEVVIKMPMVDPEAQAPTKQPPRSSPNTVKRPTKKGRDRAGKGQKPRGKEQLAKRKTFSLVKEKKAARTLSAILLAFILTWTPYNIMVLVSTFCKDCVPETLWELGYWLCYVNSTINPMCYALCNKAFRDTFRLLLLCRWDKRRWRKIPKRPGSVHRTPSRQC
KiSS-1 receptor (Homo sapiens), sequence (Q969F8 whole entry, looked up): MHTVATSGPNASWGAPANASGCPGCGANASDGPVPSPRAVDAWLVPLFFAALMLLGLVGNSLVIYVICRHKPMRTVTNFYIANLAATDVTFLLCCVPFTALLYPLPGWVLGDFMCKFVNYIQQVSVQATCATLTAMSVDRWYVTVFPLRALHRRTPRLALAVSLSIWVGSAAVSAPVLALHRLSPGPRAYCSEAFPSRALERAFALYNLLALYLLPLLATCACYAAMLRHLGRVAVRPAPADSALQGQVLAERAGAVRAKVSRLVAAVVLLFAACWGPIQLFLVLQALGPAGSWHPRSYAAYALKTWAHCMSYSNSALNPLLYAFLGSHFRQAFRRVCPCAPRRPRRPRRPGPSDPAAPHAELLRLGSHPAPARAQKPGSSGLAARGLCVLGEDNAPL
Beta-2 adrenergic receptor (Homo sapiens), sequence (P07550 whole entry, looked up): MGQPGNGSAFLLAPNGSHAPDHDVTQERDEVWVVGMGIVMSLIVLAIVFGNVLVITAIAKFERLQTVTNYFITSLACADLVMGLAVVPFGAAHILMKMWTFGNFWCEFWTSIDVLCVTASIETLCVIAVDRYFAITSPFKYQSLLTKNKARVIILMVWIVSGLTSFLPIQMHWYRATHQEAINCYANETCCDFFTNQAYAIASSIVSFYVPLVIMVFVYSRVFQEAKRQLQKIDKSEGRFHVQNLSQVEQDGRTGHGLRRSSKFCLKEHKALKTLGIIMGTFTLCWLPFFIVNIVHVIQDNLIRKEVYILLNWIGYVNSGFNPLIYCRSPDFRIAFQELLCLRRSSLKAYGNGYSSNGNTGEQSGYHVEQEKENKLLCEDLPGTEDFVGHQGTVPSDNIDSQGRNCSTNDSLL
5-hydroxytryptamine receptor 2A (Homo sapiens), sequence (P28223 whole entry, looked up): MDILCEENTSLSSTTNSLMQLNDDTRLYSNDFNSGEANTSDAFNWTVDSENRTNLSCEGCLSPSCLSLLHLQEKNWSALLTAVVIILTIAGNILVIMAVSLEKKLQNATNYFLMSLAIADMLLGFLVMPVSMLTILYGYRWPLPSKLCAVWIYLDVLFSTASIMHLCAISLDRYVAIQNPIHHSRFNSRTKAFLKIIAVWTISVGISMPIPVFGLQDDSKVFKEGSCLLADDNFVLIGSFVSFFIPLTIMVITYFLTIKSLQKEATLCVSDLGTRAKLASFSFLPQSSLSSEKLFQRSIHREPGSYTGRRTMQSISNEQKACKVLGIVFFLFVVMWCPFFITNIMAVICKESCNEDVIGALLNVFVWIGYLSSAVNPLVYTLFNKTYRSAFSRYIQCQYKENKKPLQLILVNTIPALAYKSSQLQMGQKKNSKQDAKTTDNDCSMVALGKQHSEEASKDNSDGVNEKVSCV
Gonadotropin-releasing hormone receptor (Homo sapiens), sequence (P30968 whole entry, looked up): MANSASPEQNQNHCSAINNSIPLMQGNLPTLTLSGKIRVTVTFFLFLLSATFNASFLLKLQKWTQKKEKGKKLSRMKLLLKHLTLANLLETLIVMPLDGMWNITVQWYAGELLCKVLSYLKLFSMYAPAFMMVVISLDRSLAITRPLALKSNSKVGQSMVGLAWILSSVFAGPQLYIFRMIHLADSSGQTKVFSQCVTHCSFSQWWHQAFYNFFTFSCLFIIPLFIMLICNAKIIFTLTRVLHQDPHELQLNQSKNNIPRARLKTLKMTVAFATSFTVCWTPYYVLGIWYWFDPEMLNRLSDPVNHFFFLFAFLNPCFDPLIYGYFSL
D(2) dopamine receptor (Homo sapiens), sequence (P14416 whole entry, looked up): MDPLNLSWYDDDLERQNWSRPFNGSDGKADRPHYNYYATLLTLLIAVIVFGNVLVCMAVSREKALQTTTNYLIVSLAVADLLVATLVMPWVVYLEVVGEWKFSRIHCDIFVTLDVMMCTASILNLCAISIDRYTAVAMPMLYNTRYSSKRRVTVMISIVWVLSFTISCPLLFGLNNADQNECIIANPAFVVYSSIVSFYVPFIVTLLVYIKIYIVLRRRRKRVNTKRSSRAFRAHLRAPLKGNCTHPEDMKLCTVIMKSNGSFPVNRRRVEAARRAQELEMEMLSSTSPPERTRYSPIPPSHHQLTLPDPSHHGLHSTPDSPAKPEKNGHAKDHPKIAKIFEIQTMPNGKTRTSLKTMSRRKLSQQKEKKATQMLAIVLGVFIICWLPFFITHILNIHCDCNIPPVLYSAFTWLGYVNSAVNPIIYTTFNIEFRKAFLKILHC

CC[C@H]1C[C@@H]2C[C@H]3c4[nH]c5ccc(OC)cc5c4CCN(C2)[C@@H]13
active: [1] 67.4 µM | [10] 0.293 µM
not listed: [15] | [16] | [17] | [18] | [19] | [20]
inactive: all other assays above

OC(c1ccc(Cl)cc1)(c1ccc(Cl)cc1)C(Cl)(Cl)Cl
active: [16] 26.5 µM
not listed: [13] | [14] | [18] | [19] | [20]
inactive: all other assays above

CC1CCCC1
inactive: [5] | [6] | [7] | [8] | [15] | [9]

c1cc(OCC2CO2)ccc1Cc1ccc(OCC2CO2)cc1 (centres undefined)
active: [1] 27.4 µM and 27.3 µM
not listed: [9] | [11] | [18] | [19] | [20]
inactive: all other assays above

CC(O)(CS(=O)(=O)c1ccc(F)cc1)C(=O)Nc1ccc(C#N)c(C(F)(F)F)c1 (centres undefined)
not listed: [10] | [11] | [12] | [14] | [16] | [19] | [20]
inactive: all other assays above

ClC(Cl)=C(Cl)Cl
not listed: [10] | [18] | [20]
inactive: all other assays above

Nc1cc(Cl)ccc1Cl
not listed: [10] | [11] | [20]
inactive: all other assays above

C=CCC1=C(C)[C@@H](OC(=O)[C@@H]2[C@@H](C=C(C)C)C2(C)C)CC1=O
active: [1] 61.1 µM | [16] 16.8 µM
not listed: [9] | [13] | [14] | [17] | [18] | [19] | [20]
inactive: all other assays above

NS(=O)(=O)C(F)(F)C(F)(F)C(F)(F)C(F)(F)C(F)(F)C(F)(F)C(F)(F)C(F)(F)F
active: [1] 68.6 µM | [12] 0.0022 µM
not listed: [9] | [13] | [16] | [19]
inactive: all other assays above

CC(C)[C@@H](C(=O)O[C@@H](C#N)c1cccc(Oc2ccccc2)c1)c1ccc(Cl)cc1
not listed: [8] | [17] | [19]
inactive: all other assays above

CCCN(CC1CC1)c1c([N+](=O)[O-])cc(C(F)(F)F)cc1[N+](=O)[O-]
active: [1] 48.6 µM
not listed: [20]
inactive: all other assays above

[As]#[In]
not listed: [10]
inactive: all other assays above

CCNC(=O)NC(=O)/C(C#N)=N/OC
inactive: [4] | [8] | [15] | [10] | [11] | [16] | [12] | [18] | [17] | [13] | [14]

CCCN(CCCl)c1c([N+](=O)[O-])cc(C(F)(F)F)cc1[N+](=O)[O-]
not listed: [16] | [19]
inactive: all other assays above

Cc1ccc([N+](=O)[O-])[c]2c1[O][Hg]2
inactive: [3] | [4] | [5] | [6] | [16]
active: [1] 2.66 µM | [2] 16.9 µM | [7] 15.8 µM | [8] 15.8 µM | [15] 8.9 µM | [10] 7.29 µM | [11] 23.9 µM | [12] 23.9 µM | [17] 29.8 µM | [13] 32.2 µM

ClC1=C(Cl)[C@]2(Cl)[C@H]3[C@H]([C@@H]4C=C[C@H]3C4)[C@@]1(Cl)C2(Cl)Cl
not listed: [20]
inactive: all other assays above
